Screening results: PubChem, National Center for Advancing Translational Sciences (NCATS)
This is a sample that favours compounds with a hit; in the whole collection about 3.1% have one here.
A549 viability – Nrf2 qHTS screen for inhibitors: counterscreen for cytotoxicity; A549 ARE-Fluc cells, CellTiter-Fluor viability, 18-24 h; Potency, µM (top dose mostly 46 µM), inactives show top-dose activity change, negative = cytotoxicity, most hits filed as inhibitors; hit rate 0.16% among 390,000; AID 504648, 2011; further: on the % scale 0 is the no-effect control and ±100 the full control effect
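A549 ARE-Fluc cells in 5% FBS OPTI-MEM, 5000 cells/well, rested 2 h then exposed to compounds in concentration-response for 18-24 h at 37 °C. Viability by CellTiter-Fluor fluorescence (Ex 405/Em 525) after 30 min; luciferase luminescence (BugLite, 15 min, RT) read afterwards.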
Mito fusion act – qHTS Assay for Small Molecule Inhibitors of Mitochondrial Division or Activators of Mitochondrial Fusion. S. cerevisiae fusion-defective mutant growth rescue, CellTiterGlo 48 h. Potency, µM (top dose mostly 46.1 µM), without a hit: at the highest dose growth rescue (activation), usual class: activators. hit rate 0.23% among 320,000. AID 485298, 2010; further: % of control where 0% means no effect; nearly all actives have a fitted effect of over 45% in size
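Luminescent cell viability in 1536-well qHTS format served as the measure of rescued growth in ts fusion-mutant S. cerevisiae cultured on non-fermentable YPEG for 48 hours at 37C.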
TrxR1 substrate – qHTS Assay for Substrates of Mammalian Selenoprotein Thioredoxin Reductase 1 (TrxR1): qHTS. Potency, µM (top dose mostly 114 µM), for the others: at the highest dose activity change, negative = substrate turnover. hit rate 0.01% among 390,000. purified TrxR1 substrate turnover, NADPH consumption readout. AID 588456, 2011; further: on the % scale 0 is the no-effect control and ±100 the full control effect; nearly all actives have a fitted effect of over 50% in size
Target sequence (O89049 whole entry, looked up): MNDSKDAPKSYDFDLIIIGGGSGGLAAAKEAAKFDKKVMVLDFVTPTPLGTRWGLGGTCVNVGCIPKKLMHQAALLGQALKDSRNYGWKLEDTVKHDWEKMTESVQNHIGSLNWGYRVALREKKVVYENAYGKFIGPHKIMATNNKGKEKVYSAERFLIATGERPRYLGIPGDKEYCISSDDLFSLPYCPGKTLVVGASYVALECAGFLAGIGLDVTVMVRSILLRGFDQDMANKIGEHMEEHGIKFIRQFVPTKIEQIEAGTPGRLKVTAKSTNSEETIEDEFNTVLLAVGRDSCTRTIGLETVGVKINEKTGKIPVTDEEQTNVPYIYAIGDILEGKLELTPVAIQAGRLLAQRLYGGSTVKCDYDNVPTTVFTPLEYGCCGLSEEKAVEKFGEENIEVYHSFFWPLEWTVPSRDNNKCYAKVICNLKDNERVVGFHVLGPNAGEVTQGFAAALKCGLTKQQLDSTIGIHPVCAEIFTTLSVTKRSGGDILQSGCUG
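Rat TrxR1, dispensed at 90 nM, was prereduced with 400 uM NADPH (final) for 5 min at ~22 deg C, then incubated with compound 15 min before 400 uM selenite. A first-read NADPH fluorescence drop versus no-compound background flagged substrates.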
Nrf2 block – Nrf2 qHTS screen for inhibitors; A549 ARE-Fluc reporter, luciferase luminescence, 18-24 h; Potency, µM (titrated, usually from 46 µM), for the others: top-dose activity change, negative = inhibition, actives largely listed as inhibitors; hit rate 2.1% among 360,000; AID 504444, 2011; further: on the % scale 0 is the no-effect control and ±100 the full control effect; nearly all actives have a fitted effect of over 60% in size
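A549 ARE_Fluc cells, 5000/well, 5% FBS OPTI-MEM; compounds in dose-response, 18-24 h at 37 °C/5% CO2; CellTiter-Fluor viability read (Ex 405/Em 525), then BugLite luciferase luminescence = Nrf2 activity.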
IDH1 R132H inh – qHTS for Inhibitors of mutant isocitrate dehydrogenase 1 (IDH1): qHTS; hit rate 0.093% among 390,000; IDH1-R132H enzyme, NADPH consumption, diaphorase/resazurin fluorescence; Isocitrate dehydrogenase [NADP] cytoplasmic (Homo sapiens), O75874; Potency, µM (highest dose often 76.6 µM), inactives show at the highest dose activity change, negative = inhibition, actives largely listed as inhibitors; further: on the % scale 0 is the no-effect control and ±100 the full control effect; nearly all actives have a fitted effect of over 65% in size
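IDH1-R132H (0.5 ug/mL dispensed) in pH 7.5 Tris buffer was preincubated 30 min with compound, then given a substrate mix of 0.016 mM NADPH and 2 mM alpha-KG for 80 min at room temperature; remaining NADPH was read by diaphorase/resazurin fluorescence.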
rTrxR1 inhibitor – qHTS Assay for Inhibitors of Mammalian Selenoprotein Thioredoxin Reductase 1 (TrxR1): qHTS; Thioredoxin reductase 1, cytoplasmic (Rattus norvegicus), O89049; recombinant rTrxR1, NADPH fluorescence consumption, selenite substrate; Potency, µM (top dose mostly 114 µM), for the others: at the highest dose activity change, negative = inhibition, most hits filed as inhibitors; hit rate 1% among 390,000; further: on the % scale 0 is the no-effect control and ±100 the full control effect; nearly all actives have a fitted effect of over 65% in size
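Rat TrxR1 (90 nM in the dispensed reagent) was pre-reduced with 400 uM NADPH for 5 min at room temperature, then incubated with compound for 15 min. After 400 uM selenite was added, NADPH fluorescence (Ex 340/Em 450 nm) was followed for 8 min.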
* hit, by the source's call; ? = inconclusive; . = no result shown; [ ] = dose if it differs, or a comment. The call rests on the fitted dose curve; in most records, active means well fitted curve in the direction sought with a large enough effect; inconclusive means small, poorly fitted or top-dose-only effect, or another doubt; inactive means no such curve, though single readings can be large; an effect the other way counts as inactive or inconclusive. Potency means the concentration at half of the fitted maximal effect.

SMILES	A549 viability	Mito fusion act	TrxR1 substrate	Nrf2 block	IDH1 R132H inh	rTrxR1 inhibitor
O=[N+]([O-])c1c(NCCO)cc(N2CCC3(CC2)OCCO3)c2nonc12	9.2µM*	3%	-17%	-18%	7%	-7%
Cc1ccc(S(=O)(=O)Nc2cccc3ncccc23)s1	?	2%	2%	15µM*	10%	0%
CCOCCCNc1ncnc2c1[nH]c1ccccc12	-21%	2%	27%	23µM*	7%	-9%
C=CCNC(=O)/C(C#N)=C/c1c(N(Cc2ccccc2)Cc2ccccc2)nc2ccccn2c1=O	?	?	-11%	26µM*	-26%	-3%
Cc1ccc2c(c1)N(C)/C(=C/c1cccc[n+]1CCO)S2	-21%	18%	-13%	-15%	-6%	?
COc1cc2c(NC3CCN(C)CC3)nc(N3CCCCC3)nc2cc1OCCOCCN1CCCC1	.	.	94%	.	.	-27%
Clc1ccc(-n2nnnc2-c2cnc(-c3ccncc3)nc2-c2cccs2)cc1	-14%	14µM*	1%	?	5%	-3%
COCCCn1c(SCc2cccc(Cl)c2)nc2c(sc3ccccc32)c1=O	?	.	-1%[57.1 µM]	.	-7%	18%[57.1 µM]
CCOC(=O)c1sc(S(C)=O)c2c1CCc1conc1-2 (centres undefined)	1%	2%	1%	-19%	17%	32µM*
CCOc1cc(C(=O)NCc2nc(-c3cccc(C)c3)no2)cc(OCC)c1OCC	4%	.	-4%	-15%	-8%	11%
COc1cc(OC)c(NC(=O)Cn2cnc3nc4c(cc3c2=O)CCCC4)cc1Cl	-9%	.	8%[57.1 µM]	.	20%	18%[57.1 µM]
Cc1ccc(CNc2ncnc3[nH]ncc23)o1	6%	.	-9%	1%	.	-14%
CC(C)(C)C(=O)Nc1ccc2c(c1)C(=O)C(=O)c1ccccc1-2	?	.	3.2µM*	21µM*	.	6.3µM*
CC(C)(C)c1ccc(O)c(O)c1	-1%	-1%	12%	0%	0%	22µM*
C(=N\Nc1nc2ccccc2[nH]1)/c1ccc2c(c1)OCCO2	?	5%	4%	2.6µM*	3%	24%
Cc1ccc(NS(=O)(=O)c2cc3c(cc2Cl)NC(=O)C3)cc1C	6%	.	.	14%	.	.
CCN(CC)c1ccc(NC2=C(Cl)C(=O)c3ccccc3C2=O)cc1	21µM*	-2%	-11%	?	-1%	2.5µM*
CC1Cc2cc(/C=C3/SC(=S)NC3=O)ccc2O1 (centres undefined)	13µM*	5%	-4%[57.1 µM]	?	-7%	1%[57.1 µM]
Cn1c2ccccc2c2c(C(=O)NCc3ccco3)cn(C3CCCCC3)c(=O)c21	-10%	10%	23%	8%	4%	20µM*
Cc1cccc(Cc2c(C)nc3c(C(=O)N4CCN(Cc5ccc6c(c5)OCO6)CC4)cnn3c2C)c1	-1%[1.84 µM]	8%	33%	18µM*	7%	21%
COCC(C)n1c(SCc2ccc(OC)c(F)c2)nc2ccccc2c1=O (centres undefined)	5%	4%	2%[57.1 µM]	23µM*	1%	-39%
Cc1ccc(Cl)cc1N1CCN(C(=O)CNC(=O)c2ccc(Br)o2)CC1	1%	16µM*	2%	-24%	3%	?
CCOC(=O)Nc1ccc2c(c1)N(C(=O)CCN(CC)CC)c1ccccc1S2=O (centres undefined)	-3%	-9%	5%[57.1 µM]	-16%	-1%	28µM*
COC(=O)c1c(NC(=O)CN2CCC3(O)CCCCC3C2c2cc(OC)ccc2OC)sc(C)c1C (centres undefined)	-24%	-2%	-6%	18µM*	5%	-10%
N#Cc1ccc(-c2cccnc2)nc1SCc1ccc(Cl)c(Cl)c1	-15%	23%	20%	23µM*	7%	15%
SMILES	A549 viability	Mito fusion act	TrxR1 substrate	Nrf2 block	IDH1 R132H inh	rTrxR1 inhibitor
COc1cc(OC)c2c(C)cc(=O)oc2c1C(CCN1CCCC(C)C1)c1ccc(N(C)C)cc1 (centres undefined)	-17%	.	-1%	14%	.	-4%
CC(=O)N(C)c1cc([N+](=O)[O-])ccc1OCc1ccccc1	-1%	.	7%[11.4 µM]	4%	0%	16%[11.4 µM]
CC(C)N(c1ccc(C=O)cc1)C(C)C	.	.	-11%	.	.	-11%
O=C(CN1C(=O)CCc2cc(S(=O)(=O)N3CCOCC3)ccc21)NCc1ccccc1	-1%	.	-3%[57.1 µM]	.	-6%	4%[57.1 µM]
Cc1ccc(NCCC(=O)c2ccc(Cl)cc2)cc1C	4%	1%	14%	.	10%	50µM*
Cc1ccc(Cl)cc1N1CCN(C(=O)CN2C(=O)COc3ccc(S(=O)(=O)N4CCC(C)CC4)cc32)CC1	0%	.	-4%	-6%	3%	9%
O=S(=O)(Nc1ccc(Cc2ccncc2)cc1)c1ccc(Br)s1	0%	7%	-2%	?	-3%	-3%
O=C(OCc1ccccc1)N1CCN(/[N+]([O-])=N/Oc2ccc([N+](=O)[O-])cc2[N+](=O)[O-])CC1	.	.	5%[0.457 µM]	.	.	?
Cc1sc2c3ccsc3ccc2[n+]1C	-3%	9%	8%[57.1 µM]	2%	1%	23%[57.1 µM]
CCn1cc(C(=O)NCc2ccco2)c(=O)c2cc(S(=O)(=O)N3CCCCCC3)ccc21	-9%	13%	-5%	?	-23%	-8%
CC(=O)NC(=S)Nc1cc(C(F)(F)F)ccc1N1CCOCC1	3%	-7%	-3%	26µM*	6%	-24%
CC(C)(C)C(=O)NC(=S)NNC(=O)c1ccc(-c2ccccc2)cc1	?	-31%	-3%	2.9µM*	-1%	?
COC1=C(Nc2ccc(OC)cc2)C(=O)c2ccccc2C1=O	5%	5%	1%	12%	-2%	-16%
CCCOc1ccc(C2C(C(=O)c3ccc(C)o3)=C(O)C(=O)N2CCN2CCOCC2)cc1OC (centres undefined)	-8%	-1%	-6%	6%	4%	50µM*
COc1ccc2[nH]c(=O)c(CNc3cc(C)ccc3C)cc2c1	?	3%	1%	18µM*	-4%	10%
Oc1ccc(C2=NNC(=NCc3ccc4c(c3)OCO4)SC2)c(O)c1	-3%	5%	-9%	24%	-1%	-10%
Cc1ccc(S(=O)(=O)N(C(=O)c2ccncc2)c2ccc3oc4c(c3c2)CCCC4)cc1[N+](=O)[O-]	-16%	18µM*	-6%	?	5%	-5%
O=C1NC(=S)S/C1=C\c1ccc(SCc2ccco2)o1	?	?	-3%	-10%	-6%	8.9µM*
COc1cc(/C=C2\CC/C(=C\c3cc(OC)c(O)c(OC)c3)C2=O)cc(OC)c1O	?	-23%	-12%	16µM*	-17%	?
